TDP-43 rescue: TDP-43 toxicity inhibition in yeast; yeast TDP-43 toxicity rescue, BacTiter-Glo growth, 24 h; Potency, µM (top dose mostly 46.1 µM), usual class: activators; hit rate 0.45% among 45,000; AID 1347073; active = well fitted activation curve with a large enough effect; note: 0% is about no effect; nearly all actives have a fitted effect of over 55% in size
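TDP-43-expressing yeast, pregrown in raffinose, seeded at OD600 0.02 in galactose medium with compound for 24 hr at 30 deg C. Growth read by BacTiter-Glo luminescence, so rescue of toxicity appears as activation.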
An asterisk follows results filed as active; i = inactive. The full list was thinned out, with hits kept by preference. Potency is the fitted concentration of half-maximal effect.

SMILES	TDP-43 rescue
CCc1nn(CC(=O)N2CCCCC2)c(=O)c2cc3sc(C)cc3n12	i
O=C(COc1ccc2ccccc2c1)NNC(=O)C(=O)Nc1ccccc1	i
Cc1ccc(C)c(C2C(=O)c3ccccc3C2=O)c1	i
O=C(NCC1CCOCC1)c1cccc2c(-c3cccnc3)coc12	i
COc1ccc(C(=O)N2c3ccccc3C(C)(c3ccc(Cl)cc3)CC2(C)C)cc1 (stereo not given)	i
Cc1ccc(/C=C/C(=O)c2ccc(O)cc2)cc1	15.8µM*
Cc1nc([N+](=O)[O-])c(C(=O)OCc2ccccc2)n1C	i
CCSc1ncc(Cl)c(C(=O)N(Cc2ccc(N(C)C)cc2)Cc2ccco2)n1	i
Cc1nn2c(-c3cccc(NC(=O)c4ccc(Cl)cc4)c3)nnc2c2ccccc12	i
CC(=O)Nc1nc(-c2ccc([N+](=O)[O-])cc2)cs1	i
Cc1ccc(Nc2c3c(nc4nncn24)CCC3)cc1	12.6µM*
S=C(NCc1ccccc1)NCc1ccc(CNC(=S)NCc2ccccc2)cc1	i
Cc1ccc(NC(=O)Nc2ccc(F)c(Cl)c2)cc1	i
Nc1c(O)ccc2c1C(=O)c1ccccc1C2=O	i
CC(C)C(=O)Nc1nc2ccc(S(C)(=O)=O)cc2s1	i
Cc1ccc(-c2nn(C)c(=O)c3ccccc23)cc1S(=O)(=O)NCCCN(C)C	i
Cc1ccc(C(=O)Nc2cc3cc(Cl)ccc3oc2=O)cc1	i
O=C(NCC1CC1)c1cccc2c(-c3ccc(F)c(F)c3)coc12	22.4µM*
COc1c(OC(C)=O)ccc(/C=C/c2ccc3cccc(OCc4ccccc4)c3n2)c1[N+](=O)[O-]	i
CCc1cccc(C)c1NC(=O)CSc1nnc(N)s1	i
CC1CCCCC1NC(=S)NC(=O)c1ccccc1Br (stereo not given)	i
C#CCOc1nc(Nc2cccc([N+](=O)[O-])c2)nc(OCC#C)n1	i
O/N=C/c1ccc(OCc2ccccc2)c(Br)c1	11.2µM*
Cc1ccc(N=c2c([N+](=O)[O-])nn(-c3ccc4c(c3)OCCO4)n2O)cc1F	i
COc1cccc(Nc2nnc(-c3cc4ccc(O)cc4oc3=O)s2)c1	i
SMILES	TDP-43 rescue
COc1ccc(C2=NC3(CCCCCC3)N(CC(=O)Nc3cccc(Cl)c3)C2=O)cc1	i
COc1cccc(CNC(=O)CCc2nnc3n(C)c(=O)c4sccc4n23)c1	i
CC1CCN(S(=O)(=O)c2ccc3c(c2)CCN3C(=O)Nc2ccccc2Br)CC1	i
CC(=O)Nc1ccc(NC(=O)COC(=O)c2ccc([N+](=O)[O-])o2)cc1	i
O=[N+]([O-])c1ccc(-c2nc(-c3cccs3)c(-c3cccs3)[nH]2)cc1	3.16µM*
COc1ccc(Cc2nc3c4cnn(-c5ccccc5F)c4ncn3n2)cc1	i
CCOc1cccc(C(=O)N(Cc2ccc(C)o2)C2CCS(=O)(=O)C2)c1 (stereo not given)	i
O=c1c2sccc2n(Cc2cc(=O)n3cc(Cl)ccc3n2)c(=O)n1-c1ccccc1	i
CCOc1cccc(C(=O)NC(=S)Nc2cccc(C)c2)c1	20µM*
O=C(Cn1cc(C(=O)c2cccs2)c2ccccc21)Nc1ccc(Br)cc1	i
CCN(CC)c1ccc(/C=C/C(=O)c2ccc(Br)cc2)cc1	i
Cc1ccc2c(c1)/C(=C/c1ccccc1)C(=O)N2	22.4µM*
Cc1cc2nc(-c3cccc(NC(=O)c4cccc5ccccc45)c3)oc2cc1C	i
Cc1ccc(-n2c(SCC(=O)Nc3c(C)cccc3C)nc(O)c(C)c2=O)cc1	i
Cc1ccc(-c2csc(C(C)(O)c3cccc(F)c3)n2)cc1C (stereo not given)	i
COc1cc(Cl)cc(/C=C/c2ccc3ccccc3n2)c1OC(C)=O	12.6µM*
COc1cccc(/C=N/NC(=O)c2nc(-c3ccccc3)cc(-c3ccccc3)n2)c1O	12.6µM*
Cc1ccccc1OCCSc1nc(C)c(Cc2ccccc2)c(=O)[nH]1	i
CCOC(=O)N1CCC(NC(=O)c2ccc3c(c2)N(Cc2ccccc2)C(=O)c2ccccc2S3(=O)=O)CC1	i
COc1ccc2nc(NC(=O)Nc3ccccc3OC)sc2c1	i
Cn1c(SCC(=O)Nc2ccccc2)nnc1C(F)(F)F	i
O=[N+]([O-])c1ccccc1CNc1ccc(F)c(Cl)c1	15.8µM*
O=C(CCCn1c(=O)c2sccc2n(Cc2ccc(F)cc2Cl)c1=O)NCc1ccc2c(c1)OCO2	i
Cn1nnnc1N=N/C(=N/Nc1ccccc1)c1ccccc1	6.31µM*
CCCN(C(=O)c1ccc2c(=O)n3c(nc2c1)CCCCC3)c1cccc(Cl)c1	i
SMILES	TDP-43 rescue
Cc1ccccc1Cn1c(=O)n(CCC(=O)NCc2ccco2)c(=O)c2sccc21	i
CN(C)CCCNc1oc(/C=C/c2ccc(F)cc2)nc1C#N	i
Cc1nc([N+](=O)[O-])c(C(=O)OCc2cccc(Br)c2)n1C	12.6µM*
CCCS(=O)(=O)c1nc(S(=O)(=O)c2ccc(C)cc2)c(NCCCOC(C)C)s1	i
COc1ccccc1-c1c(C)nn2c(-c3ccccc3)cc(-c3ccccc3)nc12	i
O=C(Nc1cccc(Cl)c1)c1cnc2sc(N3CCCC3)nn2c1=O	i
Cc1nc(N2CCN(C)CC2)c2c(C)c(C(=O)Nc3ccc(F)cc3)sc2n1	i
Cc1cc(C)c(NC(=O)C2CCN(c3nc4ccccc4n4cccc34)CC2)c(C)c1	i
COc1cc(/C=C/C(=O)c2ccc3c(c2)OCCO3)cc(Br)c1OCC(=O)N(C)C	15.8µM*
CCOC(=O)NC(=S)Nc1cccc(NC(=S)NC(=O)OCC)c1	i
Cc1c2cnn(-c3ccccc3)c(=O)c2c(C)n1CC(=O)NCc1ccccc1Br	i
COc1cccc(C(N)c2nc(-c3cc(F)cc(F)c3)cs2)c1 (stereo not given)	i
Cc1ccc(NC(=O)C2CCCN(c3nnc(-n4c(C)ccc4C)s3)C2)c(C)c1 (stereo not given)	i
Cc1ccc2c(c1)N(CCCC(=O)NCc1cccc(F)c1)C(=O)CO2	i
CCN(CC)S(=O)(=O)c1ccc2c(c1)N(CC(=O)Nc1c(C)cccc1C)C(=O)CO2	i
O=C(/C=C/c1ccncc1)c1ccc2c(c1)OCCO2	i
COc1cccc(CC(=O)N2CCN(c3ccccc3[N+](=O)[O-])CC2)c1	i
Fc1ccc(-n2c(-c3ccco3)nc3nc4ccccc4nc32)cc1	i
Nc1c(-c2nc(-c3ccncc3)no2)nnn1CC(=O)Nc1ccccc1	i
O=C(CSc1ncn[nH]1)NCCc1ccc(Cl)cc1Cl	i
N#C/C(=C\c1cccc(Br)c1)C(=O)N1CCCCC1	12.6µM*
Cc1ccc(CN(C(=O)COc2ccc(Cl)cc2Cl)C2CCS(=O)(=O)C2)o1 (stereo not given)	i
Oc1c(Cl)cc(Cl)cc1/C=C/c1ccc2cccc(O)c2n1	i
COc1ccc(CCNC(=O)c2c[nH]n3c(=O)c(Cc4ccccc4Cl)c(C)nc23)cc1OC	i
Cc1nn2c(-c3cccc(NC(=O)c4ccccc4)c3)nnc2c2ccccc12	i
Cc1ccc(NC(=O)CN2C(=O)C(c3ccc(F)cc3)=NC23CCCCC3)c(C)c1	i

Screening data deposited in PubChem by National Center for Advancing Translational Sciences (NCATS).
